Experimental findings from PubChem BioAssay (NCI) are described below.

Experiment in all cases: NCI-60 one-dose screen, 48 h (100 = growth as untreated, 0 = no growth, -100 = all killed)
Holding throughout (conditions): 10 µM unless noted

For test [1], the system named is SR leukemia.
Test [2] deals with RPMI-8226 leukemia.
The test system of test [3] is OVCAR-5 ovarian.
The subject of test [4] is OVCAR-4 ovarian.
The subject of test [5] is SK-OV-3 ovarian.
Test [6] has as its system IGROV1 ovarian.
Test [7] relates to OVCAR-3 ovarian.
In test [8] the test system is HS 578T breast.
Test [9] deals with NCI/ADR-RES ovarian.
Test [10] deals with T-47D breast.
In test [11] the test system is BT-549 breast.
The test system of test [12] is MDA-MB-435 melanoma.
Test [13] concerns SW-620 colon.
The subject of test [14] is MCF7 breast.
Test [15] has as its system HCT-116 colon.
Test [16] concerns HCC-2998 colon.
Test [17] concerns KM12 colon.
Test [18] relates to OVCAR-8 ovarian.

Structures are written as SMILES. Compounds without any hit were thinned out: in the full panel of roughly 83,000, 20% have a hit.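 Step 1: grow cells in 96-well plates. Step 2: add test compound at a single concentration. Step 3: incubate 48 h. Step 4: record percent growth.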 A number with no mark means an inactive call. Active and inactive are the calls of the source. The calls were made as follows: active = growth percent below 10; inactive = the rest.

Take `Clc1ccc(-c2nnc(Cn3ccnc3)o2)cc1`: the growth in [1] was 94.3%; in test [2], 112%; in test [3] it was 96.2%; in test [4], 102%; in test [5] it was 107%; in test [6], 108%. The growth in test [7] was 116%; in test [8], 95.1%; in [9] it was 106%; in [10], 100%; in test [11], 120%; in [12], 105%. Further, the growth in test [13] was 98.6%; in test [14] it was 94.4%; in [15], 90.5%; in test [16], 110%; in [17], 105%.

As to `COc1cc(C2CC(=O)Nc3n[nH]c(-c4ccccc4)c32)cc(OC)c1OC` (stereo not given), the growth was 31.8% in test [1]; 90.6% in test [2]; 91.3% in [3]; 88.4% in test [4]; 85.5% in [5]; 71.4% in test [6]. Further, the growth was 36% in test [7]; 74.8% in test [8]; 104% in [9]; 67.3% in test [10]; 52.4% in test [11]; -2.19% (active) in test [12]. The growth in test [13] is 44.5%; in test [14], 47.1%; in test [15], 45.1%; in test [16] it was 68%; in test [17], 51.5%.

As to `CC1(C)N=C(N)N=C(N)N1c1ccc(Cl)c(Cl)c1`, the growth in test [1] is 39.5%; in test [2], 48.2%; in [18] it was 28.7%; in test [4], 54.5%; in [5], 39.5%; in test [6], 41.2%. Besides, the growth in test [7] was 53%; in test [10], 69.8%; in test [11], 42.9%; in test [12], 27.4%; in test [13], 43.1%; in test [14] it was 21.4%. Also, the growth is 24.9% in [15], 20.8% in test [16] and 38.8% in test [17].

Consider `CNC=O`, for which the growth in test [1] is 92.4%; in test [2] it was 103%; in test [3] it was 87.7%; in [4] it was 115%; in test [5] it was 105%; in test [6] it was 95%. Moreover, the growth in test [7] is 109%; in test [8], 2.14% (active); in test [9], 59.5%; in [10], 98.3%; in [11], 168%; in [12], 96.9%. The growth is 93.5% in [13]; 99.3% in test [14]; 95.8% in test [15]; 174% in test [16]; 95.5% in test [17].

Regarding `CC/C=C/[C@@H]1C=C[C@@H]2CCC[C@H]2[C@@H]1CC[C@H](O)[C@H](C)N`, the growth in test [1] was -40.1% (active); in test [2], -50.2% (active); in test [3], -29% (active); in [4] it was 32.8%; in [5], -15.9% (active); in test [6], 1.42% (active). Further, the growth was -64.8% (active) in test [7]; -44.3% (active) in [8]; -33.4% (active) in test [9]; -45.4% (active) in test [10]; 85.9% in test [11]; -89.3% (active) in test [12]. Moreover, the growth is -67.2% (active) in [13]; -85.8% (active) in test [14]; -76.2% (active) in [15]; -88.6% (active) in [16]; -85.1% (active) in [17].

On to `C=C(C=O)[C@@H]1CC=C(C=O)CC1`, for which the growth was -6.52% (active) in test [1]; -36.6% (active) in [2]; -54.5% (active) in test [3]; 10.5% in [4]; 0.713% (active) in test [5]; -24.5% (active) in [6]. Further, the growth was -19.7% (active) in [7]; 3.97% (active) in test [9]; -27.7% (active) in [10]; -18.9% (active) in test [11]; -31.4% (active) in test [12]; -25.7% (active) in test [13]. In addition, the growth in [14] is -17.3% (active); in test [15], 5.92% (active); in [16], -30% (active); in [17] it was -36.6% (active).

Consider `C(=C\c1nc2ccccc2[nH]1)/c1nc2ccccc2[nH]1`, for which the growth in test [1] is 93.3%; in test [2], 89.9%; in test [3], 111%; in [4], 97.1%; in test [5], 98.4%; in [6], 93.1%. For the same molecule, the growth in test [7] is 109%; in test [8], 100%; in [9] it was 94.3%; in test [10] it was 78.2%; in test [11] it was 118%; in [12] it was 104%. The growth in test [13] was 108%; in [14], 74.4%; in test [15], 104%; in [16], 88.4%; in test [17], 98.1%.

On to `CC(/C=N/NC(=O)c1cc(-c2ccco2)[nH]n1)=C\c1ccccc1`, for which the growth in test [1] is 88.7%; in [2], 84.7%; in [3] it was 96.9%; in test [4] it was 99.6%; in test [5], 97.4%; in [6] it was 107%. Further, the growth in test [7] is 107%; in test [8], 30.3%; in [9] it was 97.8%; in test [10] it was 96.6%; in test [11], 101%; in test [12], 89.9%. The growth in test [13] is 101%; in test [14] it was 99.8%; in [15], 99.3%; in test [16] it was 106%; in test [17] it was 93.9%.

Turning to `O=C1Nc2ccccc2SC1C1SC(=S)N(Cc2ccccc2)C1=O` (stereo not given), the growth in [1] is -12.1% (active); in test [2], -21.7% (active); in test [3], 104%; in test [4], 59.8%; in [5], 118%; in [6] it was 96.5%. Further, the growth is -5.62% (active) in test [7]; 27% in test [8]; 104% in test [9]; 24.1% in [10]; 42.4% in test [11]; 0.237% (active) in test [12]. Also, the growth was 20.9% in test [13]; 17.8% in test [14]; 42.8% in [15]; 136% in [16]; -48.5% (active) in [17].
